Source: PubChem
Compounds with a hit are over-represented: about 10% of the library has one in this group of screens.
BAZ2B inh: blocks human BAZ2B; Q9UIF8; AlphaScreen BAZ2B-H3K14Ac peptide displacement; Potency, µM (highest dose often 114 µM), most hits filed as inhibitors; 360,000 tested, 4.4% active; AID 504333; note: nearly all actives have a fitted effect of over 60% in size
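AlphaScreen displacement: compounds (up to 110uM) incubated 30 min at room temperature with a preformed 50 nM BAZ2B/50 nM biotinylated H3K14Ac peptide complex in PBS pH 7.4 with Tween-20. Donor and acceptor beads at 10 ug/mL final added, 20 min light-protected before reading.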
GLS inh: glutaminase GLS (human) inhibition; O94925; GLS enzymatic activity, qHTS titration; Potency, µM (titrated, usually from 45.5 µM), hits mostly inhibitors; 410,000 tested, 0.21% active; AID 624170
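hKGA; 45 mM KH2PO4 pH 8.2 + 0.02% Tween-20; cpd via pin tool; 1 mM Gln soln; GluOx/HRP/Amplex Red; RT 30 min; fluor. t0 & final.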
HP1b chromo inh: blocks HP1-beta chromodomain binding to methylated histone tails; 390,000 tested, 0.56% active; P83916; Potency, µM (titrated, usually from 114 µM), hits mostly inhibitors; AlphaScreen HP1-beta / biotin-H3K9me3 peptide binding; note: nearly all actives have a fitted effect of over 70% in size
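HP1-beta protein (50 nM final) preincubated 30 min at room temperature with biotinylated H3(1-18)K9me3 peptide (50 nM) in PBS pH 7.4, 0.01% Tween-20, then compound added for 30 min. AlphaScreen streptavidin donor/nickel chelate acceptor beads (10 ug/mL final), 30 min dark, luminescence read.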
G9a inh: G9a (human) methyltransferase inhibition; G9a H3K9 monomethylation, AlphaScreen, 2 h; Potency, µM (titrated, usually from 102 µM), actives largely listed as inhibitors; AID 504332; 350,000 tested, 8.8% active; Q96KQ7; note: nearly all actives have a fitted effect of over 75% in size
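Signal arises when biotinylated H3K9 peptide, once monomethylated, bridges streptavidin donor and antibody-captured acceptor beads. Enzyme at 20 nM was preincubated 15 min with test compounds; peptide 500 nM and SAM 20 uM then reacted for 2 h.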
L3MBTL1 block: inhibitors of human L3MBTL1. Potency, µM (top dose mostly 57.1 µM), actives largely listed as inhibitors. Q9Y468. 230,000 tested, 0.66% active. AlphaScreen L3MBTL1–H3K9me1 peptide binding; note: nearly all actives have a fitted effect of over 60% in size
Target sequence (Q9Y468 whole entry, looked up): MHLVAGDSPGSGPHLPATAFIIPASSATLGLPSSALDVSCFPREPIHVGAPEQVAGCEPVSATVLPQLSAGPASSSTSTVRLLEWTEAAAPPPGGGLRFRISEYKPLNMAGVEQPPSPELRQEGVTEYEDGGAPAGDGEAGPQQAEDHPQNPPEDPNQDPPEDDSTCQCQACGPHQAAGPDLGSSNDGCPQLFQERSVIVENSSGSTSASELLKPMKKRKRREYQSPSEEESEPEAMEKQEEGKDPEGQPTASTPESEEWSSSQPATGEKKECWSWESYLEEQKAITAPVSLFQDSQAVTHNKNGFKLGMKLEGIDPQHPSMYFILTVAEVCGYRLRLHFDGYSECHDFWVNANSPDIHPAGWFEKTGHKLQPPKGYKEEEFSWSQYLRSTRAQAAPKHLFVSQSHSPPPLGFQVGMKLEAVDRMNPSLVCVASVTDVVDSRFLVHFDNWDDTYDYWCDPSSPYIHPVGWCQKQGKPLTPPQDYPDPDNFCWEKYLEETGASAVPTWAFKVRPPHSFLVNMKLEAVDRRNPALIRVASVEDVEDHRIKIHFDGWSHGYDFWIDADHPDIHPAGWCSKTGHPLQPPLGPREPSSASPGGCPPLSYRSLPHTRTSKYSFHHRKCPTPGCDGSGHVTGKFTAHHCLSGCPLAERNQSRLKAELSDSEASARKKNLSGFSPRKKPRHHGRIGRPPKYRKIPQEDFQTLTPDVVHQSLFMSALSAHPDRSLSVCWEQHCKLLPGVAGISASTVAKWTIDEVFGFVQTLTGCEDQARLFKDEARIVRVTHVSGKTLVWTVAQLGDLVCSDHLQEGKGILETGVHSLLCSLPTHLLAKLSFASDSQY
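Read-out is AlphaScreen signal from streptavidin donor and nickel chelate acceptor beads (10 ug/mL final each) bridging L3MBTL1 (50 nM) and biotinylated K9-monomethylated H3(1-15) peptide (75 nM), after 30 min compound exposure at room temperature.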
JMJD2A Tudor: inhibitors of human JMJD2A Tudor domain. O75164. AlphaScreen JMJD2A-Tudor / H3K4me3 peptide binding. Potency, µM (titrated, usually from 114 µM), actives largely listed as inhibitors. 390,000 tested, 4.4% active. AID 504339; note: nearly all actives have a fitted effect of over 50% in size
Numbers stand for hits; i = inactive; ? = inconclusive; nt = no result given; ! = a repeat was not active; [ ] = dose if it differs, or a comment. Calls come from the whole dose curve; as a rule, active = well fitted curve in the direction sought with a large enough effect; inconclusive = small, poorly fitted or top-dose-only effect, or another doubt; inactive = no such curve, though single readings can be large; an effect the other way counts as inactive or inconclusive.

SMILES	BAZ2B inh	GLS inh	HP1b chromo inh	G9a inh	L3MBTL1 block	JMJD2A Tudor
Cc1cc2nc3ccc(=[N+](C)C)cc-3sc2cc1N	35µM	i	i	nt	i	?
COc1ccc(Cl)cc1S(=O)(=O)NC(C)C(=O)NCc1ccncc1 (stereo not given)	i	i	i	i	nt	i
O=C(Nc1nnc(SCC(=O)N2CCOCC2)s1)C1CC(=O)N(c2ccc(F)cc2)C1 (stereo not given)	i	i	i	i[12.7 µM]	nt	i
COc1cc(/C=C/C(=O)OCC(=O)Nc2cc(S(=O)(=O)N3CCCCC3)ccc2C)ccc1O	i	?	i	i	i	i
CCOC(=O)c1c(=O)n(O)c2ccc(OC)cc2[n+]1[O-]	?	i	i	50µM	nt	50µM
CCc1nnc(NS(=O)(=O)c2ccc(NCc3cc(Br)ccc3O)cc2)s1	i	i	i	nt	nt	i
O=C(O)c1cccc2[nH]c(C(F)(F)F)nc12	56µM	i	i	40µM	i	32µM
CCOCC(=O)Nc1nc(-c2ccccc2)c(CC)s1	i	i	i	35.5µM	nt	i
CCc1ccc(-c2nc(CS(=O)CC(=O)NCCc3ccc(C)cc3)c(C)o2)cc1 (stereo not given)	i	i	i	?	nt	i
O=S(=O)(Nc1ccc(O)c(Sc2nc3ccccc3s2)c1)c1cccc2ccccc12	i	i	i	45µM	i	i
CCOc1ccc(NC(=O)CN2CCN(CC(=O)Nc3ccc(N(CC)CC)cc3)CC2)cc1	i	i	i	?	nt	i
C/C(=C\c1ccc(C(=O)O)cc1)c1ccc2c(c1)C(C)(C)CCC2(C)C	i	i	i	16µM!	i	i
COc1cc(/C=C2/NC(=O)N(CC(=O)Nc3cccc(C)c3)C2=O)ccc1OCC(N)=O	i	i	?	i	i	20µM
CCn1c(CNC(C)=O)nnc1SCC(=O)c1ccc(Br)cc1	i	i	i	11µM	i[11.4 µM]	56µM
Cc1cc(N2C(=O)C(O)=C(C(=O)c3cc4ccccc4o3)C2c2cccc(Br)c2)no1 (stereo not given)	?	?	i	i[0.0925 µM]	nt	?
CCN1CCCC1CN(Cc1cc2cc(C)cc(C)c2[nH]c1=O)C(=O)Nc1ccccc1OC (stereo not given)	i	i	i	50µM	i	i
Cc1ccc2c(CC(=O)N3CCN(c4cccc(Cl)c4)CC3)coc2c1	i	i	i	i	nt	i
Cc1ccc(C2C(C#N)=C(N)Oc3n[nH]c(-c4cccs4)c32)s1 (stereo not given)	?	i	i	50µM	i	i
O=P(O)(O)OC(Cn1cncn1)(Cn1cncn1)c1ccc(F)cc1F	nt	i	nt	nt	nt	nt
O=C(NC(=O)c1ccccc1)C1=C(N2CCCC2)COC1=O	i	i	i	i[2.33 µM]	i	i
CN1CCN(C(=S)NC(=O)/C=C/c2ccccc2Cl)CC1	i	i	i	45µM	i	i
Cc1ccc(C2CC(=O)N(Cc3ccc(F)cc3)c3c2c(C)nn3-c2nc(C)cc(C)n2)cc1 (stereo not given)	i	i	i	i	nt	i
COc1cc(-c2nc3cnccn3c2Nc2ccccc2)ccc1O	i	i	i	?	i	i
CCN(c1ccccc1)S(=O)(=O)c1ccc(Cl)c(NC(=O)CNCc2ccccc2OC)c1	nt	i	?	nt	i	3.2µM
Cc1nc(N2CCC(C)CC2)c2oc3ccccc3c2n1	i	i	i	i[12.7 µM]	i	i
SMILES	BAZ2B inh	GLS inh	HP1b chromo inh	G9a inh	L3MBTL1 block	JMJD2A Tudor
CCNc1sc(C(=O)c2cccs2)c(N)c1-c1nc2ccccc2s1	?	i	i	10µM	?	?
Cc1ccc(C2CC(c3cccs3)=NN2C(=O)c2ccco2)o1 (stereo not given)	?	i	i	35µM	i	?
CC(C)(C)C(=O)Nc1cc(S(=O)(=O)N2CCCCC2)ccc1N1CCCCC1	i	i	i	40µM	nt	i
COc1ccc(Nc2nc(-c3sc(C)nc3C)cs2)cc1	50.1µM	i	?	nt	i	?
CCCC(=O)NC(c1ccc(Cl)cc1)c1ccc2cccnc2c1O (stereo not given)	i	i	i	i	i	i
Cc1ccc(S(=O)(=O)NC(CC(=O)NCC2CCCO2)c2ccco2)cc1 (stereo not given)	i	i	i	i	i	4.5µM
O=C(O)CCc1nc(-c2ccccc2)no1	nt	i	i	i	i	i
CC1(C)CC(=O)C(N=Nc2ccc(Br)cc2)=C(O)C1	i	i	i	i	i	i
COc1ccc(S(=O)(=O)N2CCN(c3ccccc3F)CC2)cc1-c1noc(C)n1	56.2µM	i	i	0.501µM	nt	i
Cn1c(=O)n(C)c2cc([N+](=O)[O-])c(N3CCN(C(=O)c4ccccc4Cl)CC3)cc21	50.1µM	i	i	i	i	i
Cc1ccccc1C(=O)Nc1ccc(N2CCCC2)cc1	?	i	i	3.2µM	i	28µM
CN(C)/C=C/C(=O)c1ccc(Br)cc1	i	i	i	i	i	i
CCN1CCN(C(=O)c2ccc(CNS(=O)(=O)c3cccc(OC)c3)cc2)CC1	?	i	i	45µM	nt	i
c1ccc(Cc2nnc3sc(-c4cccs4)nn23)cc1	i	?	i	2.24µM	i	i
COc1ccc(OC)c(-c2nnc3n2N=C(c2ccc(OC)c(OC)c2)CS3)c1	i	i	i	i[12.7 µM]	i	i
COC(=O)c1ccccc1NC(=O)CCC(=O)N1CC(C)Sc2ccccc21 (stereo not given)	i	i	i	i	nt	i
Cc1ccccc1NC(=O)c1c(C)oc2ccc(O)c(CN3CCC(C)CC3)c12	i	i	i	i	nt	i
COc1ccc(C(=O)NCC(=O)OCC(=O)c2cc(OC)c(OC)c(OC)c2)cc1OC	i	i	i	50.1µM	i	i
CCn1c(CNC(=O)c2ccc(OC)cc2)nnc1SCC(=O)Nc1cc(C)ccc1C	i	i	i	i	nt	i
Cc1oc(-c2ccc(C(=O)Nc3cc(F)ccc3F)cc2)nc1COc1ccccc1	i	i	i	i	nt	i
Cc1cc(=O)oc(C)c1C(=O)NNC(=O)C1(C)CC1Br (stereo not given)	i	i	i	i	i	i
CC(C)CCCCCCNC(=S)Nc1ccc(S(=O)(=O)N2CCOCC2)cc1	i	i	i	0.891µM	i	i
CC(OC(=O)/C=C/c1ccc(Br)cc1)C(=O)N1CCOCC1 (stereo not given)	i	i	i	i	i	i
Cc1ccc(OCCN2CCCCCC2)c(C)c1	i	i	i	i[12.7 µM]	nt	i
CC(C)OCCCNC(=O)c1cn(C)c2ccc(S(=O)(=O)N3CCCCCC3)cc2c1=O	nt	i	i	i	nt	i
O=C(NCc1ccc(F)cc1)c1c2c(nc3ccccc13)CCN(Cc1ccccc1)C2	i	i	i	45µM	i	i
C=CCn1c(N)c(C(=O)OCC)sc1=S	?	i	i	i[12.7 µM]	i	i
